Experimental data reported in PubChem BioAssay (EPA / NIEHS).
“And” between values parts separate entries of the source, which are not always exact repeats. Equal entries are not always repeated. Inconclusive results are not listed. Some compounds were tested as several samples or in several runs, with calls that do not always agree. The source made the active and inactive calls. How the source made its calls, unless noted: active means hit-call score of the fitted dose curve at least 0.9, where 1 is the maximum; inactive means score below 0.9. Peptide text beside a SMILES is read from it.

Tested on: not listed separately
Test: CCTE_Shafer_MEA_dev_bursting_electrodes_number: CCTE's Neural Network Formation Assay for Number of Bursting Electrodes, Shafer Lab (AID 2284043; active means hit-call score of the fitted dose curve at least 0.9, where 1 is the maximum;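 on AC50: potency is for loss of bursting electrodes relative to DMSO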)
Procedure, shortened: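 Primary rat cortical neurons were cultured on PEI-coated 48-well MEA plates (16 electrodes/well) and exposed from plating through day 12, with compound renewed at feeds on DIV 5 and 9. Electrodes bursting ≥1 per 2 min were counted on DIV 5, 7, 9, 12; trapezoidal AUC taken.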
For `C[N+](C)(C)CCCNS(=O)(=O)C(F)(F)C(F)(F)C(F)(F)C(F)(F)C(F)(F)C(F)(F)C(F)(F)C(F)(F)F`, the AC50 was 1.55 µM (active) and 4.37 µM (active). With `Cc1noc(NS(=O)(=O)c2ccc(N)cc2)c1C` the outcome was “inactive”. With `CCCCNS(=O)(=O)c1ccccc1` the outcome was “inactive”. In the case of `Cc1c(C(=O)c2c[nH]n(C)c2=O)ccc(S(C)(=O)=O)c1C1=NOCC1`, the outcome was “inactive”.

Tested on: not listed separately
Test: CCTE_Shafer_MEA_dev_per_burst_interspike_interval: CCTE's Neural Network Formation Assay for Burst Interspike Interval, Shafer Lab (AID 2284044);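 on AC50: potency for a decrease of within-burst interspike interval below DMSO level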
Procedure, shortened: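 Readout is the average time between spikes inside single-electrode bursts, taken as a well mean across bursting electrodes. Cortical neurons from rat developed networks on MEA plates under continuous 12-day exposure; recordings on days 5, 7, 9 and 12 were integrated by trapezoidal AUC.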
For `C[N+](C)(C)CCCNS(=O)(=O)C(F)(F)C(F)(F)C(F)(F)C(F)(F)C(F)(F)C(F)(F)C(F)(F)C(F)(F)F`, the AC50 was 2.98 µM (active) and the outcome was “inactive”. With `Cc1noc(NS(=O)(=O)c2ccc(N)cc2)c1C` the outcome was “inactive”. In the case of `CCCCNS(=O)(=O)c1ccccc1`, the outcome was “inactive”. For `COC(=O)[C@H](Cc1ccccc1)NC(=O)[C@@H](N)CC(=O)O` (H-Asp-Phe-OMe), the outcome was “inactive”. For `Cc1c(C(=O)c2c[nH]n(C)c2=O)ccc(S(C)(=O)=O)c1C1=NOCC1`, the outcome was “inactive”.

Tested on: not listed separately
Test: CCTE_Shafer_MEA_dev_burst_duration_mean: CCTE's Neural Network Formation Assay for Mean Burst Duration, Shafer Lab (AID 2284045);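 on AC50: curve fitted for loss meaning shorter burst duration than DMSO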
Procedure, shortened: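 Primary rat cortical neurons on PEI-coated 16-electrode MEA wells, exposed from plating through day 12 with compound renewed at DIV 5 and 9; spontaneous activity recorded days 5, 7, 9, 12. Well-mean burst duration collapsed as trapezoidal AUC, fitted for loss versus DMSO.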
In the case of `C[N+](C)(C)CCCNS(=O)(=O)C(F)(F)C(F)(F)C(F)(F)C(F)(F)C(F)(F)C(F)(F)C(F)(F)C(F)(F)F`, the outcome was “inactive”. With `Cc1noc(NS(=O)(=O)c2ccc(N)cc2)c1C` the AC50 was 24.1 µM (active). In the case of `CCCCNS(=O)(=O)c1ccccc1`, the outcome was “inactive”. For `COC(=O)[C@H](Cc1ccccc1)NC(=O)[C@@H](N)CC(=O)O` (H-Asp-Phe-OMe), the outcome was “inactive”. With `Cc1c(C(=O)c2c[nH]n(C)c2=O)ccc(S(C)(=O)=O)c1C1=NOCC1` the outcome was “inactive”.

Tested on: not listed separately
Test: CCTE_Shafer_MEA_dev_interburst_interval_mean: CCTE's Neural Network Formation Assay for Mean Interburst Interval, Shafer Lab (AID 2284046);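 further: well-mean interburst interval of bursting electrodes as AUC over four recording days; curve fitted for decrease in interburst interval relative to DMSO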
Procedure, shortened: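 Rat cortical neurons, 1.5 x 10^5 cells/well, 48-well MEA; compound from day 0 through DIV 12, media and treatment renewed DIV 5/9. Recordings DIV 5, 7, 9, 12; well-mean interburst interval → trapezoidal AUC, loss direction vs DMSO.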
For `C[N+](C)(C)CCCNS(=O)(=O)C(F)(F)C(F)(F)C(F)(F)C(F)(F)C(F)(F)C(F)(F)C(F)(F)C(F)(F)F`, the AC50 was 2.43 µM (active) and 4.96 µM (active). In the case of `Cc1noc(NS(=O)(=O)c2ccc(N)cc2)c1C`, the outcome was “inactive”. With `CCCCNS(=O)(=O)c1ccccc1` the outcome was “inactive”. For `COC(=O)[C@H](Cc1ccccc1)NC(=O)[C@@H](N)CC(=O)O` (H-Asp-Phe-OMe), the outcome was “inactive”. With `Cc1c(C(=O)c2c[nH]n(C)c2=O)ccc(S(C)(=O)=O)c1C1=NOCC1` the outcome was “inactive”.

Tested on: not listed separately
Test: CCTE_Shafer_MEA_dev_inter_network_spike_interval_mean: CCTE's Neural Network Formation Assay for Mean Inter-network Spike Interval, Shafer Lab (AID 2284047)
Procedure, shortened: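 Primary rat cortical neurons on PEI-coated 48-well MEAs (16 electrodes/well) were exposed from plating day 0 to DIV 12, with dosing renewed at DIV 5 and 9. Recordings at DIV 5, 7, 9, 12 were collapsed by trapezoidal AUC, loss-of-signal fit vs DMSO.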
With `C[N+](C)(C)CCCNS(=O)(=O)C(F)(F)C(F)(F)C(F)(F)C(F)(F)C(F)(F)C(F)(F)C(F)(F)C(F)(F)F` the outcome was “inactive”. With `Cc1noc(NS(=O)(=O)c2ccc(N)cc2)c1C` the outcome was “inactive”. With `CCCCNS(=O)(=O)c1ccccc1` the outcome was “inactive”. For `COC(=O)[C@H](Cc1ccccc1)NC(=O)[C@@H](N)CC(=O)O` (H-Asp-Phe-OMe), the outcome was “inactive”. With `Cc1c(C(=O)c2c[nH]n(C)c2=O)ccc(S(C)(=O)=O)c1C1=NOCC1` the outcome was “inactive”.

Tested on: not listed separately
Test: CCTE_Shafer_MEA_dev_network_spike_number: CCTE's Neural Network Formation Assay for Number of Network Spikes, Shafer Lab (AID 2284048);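 on AC50: fit as a loss of signal meaning fewer network spikes than DMSO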
Procedure, shortened: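 Primary rat cortical neurons were seeded at 1.5 x 10^5 cells/well on PEI-coated 16-electrode MEA wells with laminin, exposed from plating day 0, compound renewed at DIV 5 and 9. Network spikes were recorded on days 5, 7, 9, 12 and summarized as trapezoidal AUC versus DMSO.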
In the case of `C[N+](C)(C)CCCNS(=O)(=O)C(F)(F)C(F)(F)C(F)(F)C(F)(F)C(F)(F)C(F)(F)C(F)(F)C(F)(F)F`, the AC50 was 1.43 µM (active) and the outcome was “inactive”. With `Cc1noc(NS(=O)(=O)c2ccc(N)cc2)c1C` the outcome was “inactive”. With `CCCCNS(=O)(=O)c1ccccc1` the outcome was “inactive”. In the case of `COC(=O)[C@H](Cc1ccccc1)NC(=O)[C@@H](N)CC(=O)O` (H-Asp-Phe-OMe), the outcome was “inactive”. In the case of `Cc1c(C(=O)c2c[nH]n(C)c2=O)ccc(S(C)(=O)=O)c1C1=NOCC1`, the outcome was “inactive”.

Tested on: not listed separately
Test: CCTE_Shafer_MEA_dev_network_spike_peak: CCTE's Neural Network Formation Assay for Mean Number of Electrodes in Network Spike, Shafer Lab (AID 2284049);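 on AC50: fitted for loss of signal meaning fewer electrodes in network spikes than DMSO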
Procedure, shortened: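 Continuous 12-day exposure of rat cortical cultures, starting at plating, on MEA plates. Endpoint: electrodes participating in network-spike peaks, AUC across DIV 5–12, DMSO as negative control.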
For `C[N+](C)(C)CCCNS(=O)(=O)C(F)(F)C(F)(F)C(F)(F)C(F)(F)C(F)(F)C(F)(F)C(F)(F)C(F)(F)F`, the AC50 was 1.11 µM (active) and 1.4 µM (active). With `Cc1noc(NS(=O)(=O)c2ccc(N)cc2)c1C` the outcome was “inactive”. For `CCCCNS(=O)(=O)c1ccccc1`, the AC50 was 78.5 µM (active). In the case of `COC(=O)[C@H](Cc1ccccc1)NC(=O)[C@@H](N)CC(=O)O` (H-Asp-Phe-OMe), the outcome was “inactive”. With `Cc1c(C(=O)c2c[nH]n(C)c2=O)ccc(S(C)(=O)=O)c1C1=NOCC1` the outcome was “inactive”.

Tested on: DIO2 (gene 1734)
Test: CCTE_GLTED_hDIO2: CCTE's human Deiodinase 2 (DIO2) Inhibition Assay, Great Lakes Toxicology and Ecology Division (GLTED) Lab (AID 2284050; active means hit-call score of the fitted dose curve at least 0.9, where 1 is the maximum)
Procedure, shortened: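 Cell-free human DIO2 incubated 3 h with chemical; liberated iodide quantified by Sandell-Kolthoff absorbance. Triplicate plates; loss of signal fitted vs DMSO.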
With `O=C(O)c1cc(O)c2ccccc2c1O` the AC50 was 51 µM (active). With `CCCCCCCOC(=O)c1ccc(O)cc1` the AC50 was 106 µM (active). With `CCCCC/C=C\C/C=C\CCCCCCCC(=O)O` the AC50 was 36.8 µM (active). For `C/C=C/C=C/CCCCCCCO`, the AC50 was 19.9 µM (active). With `CCCCCCCCCCCCCCCCCCOS(=O)(=O)O` the AC50 was 40.6 µM (active). For `O=c1c(O)c(-c2ccc(O)cc2O)oc2cc(O)cc(O)c12`, the AC50 was 55.4 µM (active). For `CCCCCCCCCCCCc1ccc(O)cc1`, the AC50 was 69.7 µM (active).

Tested on: not listed separately
Test: CCTE_Shafer_MEA_dev_spike_duration_mean: CCTE's Neural Network Formation Assay for Mean Spike Duration, Shafer Lab (AID 2284051);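 further: mean network spike duration pooled as area under curve over DIV 5 to 12 recordings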;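 on AC50: potency for a decrease in mean network spike duration versus DMSO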
Procedure, shortened: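 Rat cortical primary cultures, 48-well MEA (16 electrodes/well); compound from plating, renewed DIV 5, 9. Network spike duration (AxIS adaptive detector) recorded DIV 5/7/9/12, combined as trapezoidal AUC; loss direction vs DMSO.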
With `C[N+](C)(C)CCCNS(=O)(=O)C(F)(F)C(F)(F)C(F)(F)C(F)(F)C(F)(F)C(F)(F)C(F)(F)C(F)(F)F` the AC50 was 2.58 µM (active) and the outcome was “inactive”. In the case of `Cc1noc(NS(=O)(=O)c2ccc(N)cc2)c1C`, the outcome was “inactive”. For `CCCCNS(=O)(=O)c1ccccc1`, the AC50 was 50.5 µM (active). For `COC(=O)[C@H](Cc1ccccc1)NC(=O)[C@@H](N)CC(=O)O` (H-Asp-Phe-OMe), the outcome was “inactive”. In the case of `Cc1c(C(=O)c2c[nH]n(C)c2=O)ccc(S(C)(=O)=O)c1C1=NOCC1`, the outcome was “inactive”.

Tested on: not listed separately
Test: CCTE_Shafer_MEA_dev_network_spike_duration_std: CCTE's Neural Network Formation Assay for Standard Deviation of Network Spike Duration, Shafer Lab (AID 2284052);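 further: area under curve of spike duration SD across recording days 5 to 12; hits are decreases in network spike duration SD versus DMSO vehicle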
Procedure, shortened: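 Rat cortical cultures, 1.5 x 10^5 cells/well, exposed continuously from plating to DIV 12 with media/compound renewal at DIV 5, 9. Spontaneous activity recorded DIV 5/7/9/12, AxIS adaptive spike detector; AUC across days; negative direction vs DMSO.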
With `C[N+](C)(C)CCCNS(=O)(=O)C(F)(F)C(F)(F)C(F)(F)C(F)(F)C(F)(F)C(F)(F)C(F)(F)C(F)(F)F` the outcome was “inactive”. For `Cc1noc(NS(=O)(=O)c2ccc(N)cc2)c1C`, the outcome was “inactive”. For `CCCCNS(=O)(=O)c1ccccc1`, the outcome was “inactive”. With `COC(=O)[C@H](Cc1ccccc1)NC(=O)[C@@H](N)CC(=O)O` (H-Asp-Phe-OMe) the outcome was “inactive”. With `Cc1c(C(=O)c2c[nH]n(C)c2=O)ccc(S(C)(=O)=O)c1C1=NOCC1` the outcome was “inactive”.
